These results are taken from PubChem BioAssay.

By viability is commonly meant a read-out of living cells in per cent, often relative to untreated cells.

Where “and” joins values, the source holds several entries; their conditions need not be identical. Identical values can stand only once. More than one record can exist for a structure, and the calls need not agree. Calls of active or inactive are those of the source.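 The calls were made as follows, unless noted: active = compounds whose cell count with miR-34 switched on is under 0.7 times the count with it off; inactive = the rest.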

The nature of assay [1]: compounds altering viability of human ES cells (AID 493140; call rule not given here;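 also: cells exposed to compounds for four days before counting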). Particulars: human embryonic stem cell survival screen; stronger effect = higher value.
Assay [2] can be described thus: viability loss with induced miR-34 in A549 – imaging, A549 dox-inducible miR-34, nuclei and caspase counts, primary screen (AID 1347080). The note with it: A549 miR-34 inducible, Hoechst nuclei count, 48 h.
A short description of assay [3]: chitosan synthesis blockers in C. neoformans – flow cytometry, Cibacron Brilliant Red staining (AID 1347148; call rule not given here;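 also: compound exposure lasted three days at 37 degrees C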). Particulars: Cryptococcus neoformans chitosan, stronger effect = lower value; at 10 µM unless noted. Background: Flow cytometry measures light scatter and fluorescence of single cells or particles in a stream.
A short description of assay [4]: P. berghei load reduction in hepatocytes – cell-based, HepG2, luciferase luminescence, HepG2 viability, primary screen (AID 624349; in the data active = parasite load remaining mostly below about 12%, no sharp cut-off; inactive = mostly above about 10%;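 also: 100% = mean of DMSO negative control wells on the same plate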). The note with it: P. berghei liver stage in HepG2, luciferase luminescence, concentration not given here; parasite load remaining: stronger effect = lower value; viability: measured here: HepG2 viability without parasites.
Assay [5] in a line: compounds altering HSF1 focus formation in cells – imaging, Selleck Cancer Library (AID 1347162; in the data active = plate-normalised HSF1 focus index below about 0.46). Particulars: human cells, HSF1 nuclear foci imaging, at 10 µM; SSMD: measured here: HSF1 foci SSMD mean; cell count: measured here: cell number; plate-normalised HSF1 focus index: stronger effect = lower value.
A short description of assay [6]: MELAS cybrid and Rieske KO viability enhancers – cell-based, MELAS cybrids, Rieske KO mouse fibroblasts, CellTiter-Glo, primary screen (AID 1508586;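 active = mean z-score across replicates of 1.96 or higher in either the MELAS or the Rieske mutant cell line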;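 also: z relative to plate mean and SD of compound and empty wells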). The note with it: low glucose. On the technique in general: Cellular ATP, detected with luciferase, serves as a proxy for viable cell number.
Assay [7] is described as follows: galactose survival enhancers in mitochondrial complex I cybrids – cell-based, galactose medium, ATP luminescence, primary screen (AID 1645843;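 active = z-score of at least 1.8 in each of two replicates, scored against plate mean and spread of sample wells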;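 also: positive z means more ATP and so rescue of galactose-driven cybrid death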). Particulars: complex I mutant cybrid cells, 72 h, stronger effect = higher value.
The mark [8] stands for this setting: stronger effect = lower value, cell number ratio, induced over uninduced.
Setting [9] is: measured here: relative caspase fold change +Dox/-Dox.
Setting [10] is: measured here: total cells with miR-34 induction, stronger effect = lower value.
Where [11] appears, read: measured here: total cells without miR-34 induction.
[12] abbreviates: MELAS cybrid survival, CellTiter-Glo 48 h, stronger effect = higher value.
Where [13] appears, read: Rieske KO mouse fibroblast survival, CellTiter-Glo 72 h.

For the molecule `CCCCCCCCCCCCC/C=C/[C@@H](O)[C@H](CO)NC(=O)CCCCCCC`, the survival in assay [1] is 77.3 (inactive). The fold change in assay [2] (setting [8]) was 0.885 (inactive) and 1 (inactive); in assay [2] (setting [9]) it was 2.05 and 0.909. In addition, the cell count is 5260 and 5480 in assay [2] (setting [10]); 5940 and 5480 in assay [2] (setting [11]). For the same molecule, the fold fluorescence in assay [3] is 4.66 (inactive).
With `Nc1ccc2ncnc(NCCc3ccc(Oc4ccccc4)cc3)c2c1`, the parasite load remaining in assay [4] is 1.5% (active). In assay [4], the viability worked out at 70.6%. In addition, the fold change in assay [2] (setting [8]) is 0.738 (inactive) and 0.708 (inactive) and 0.683 (active); in assay [2] (setting [9]), 1.4 and 1.31 and 3.23. The cell count in assay [2] (setting [10]) is 2180 and 3030 and 5480; in assay [2] (setting [11]), 2950 and 4280 and 8020; in assay [5] it was 2600. The SSMD in assay [5] was -5.88. In addition, in assay [5], the plate-normalised HSF1 focus index was 0.65 (inactive). Besides, the z-score in assay [6] (setting [12]) is -0.305 (inactive); in assay [6] (setting [13]), -0.135.
On to `CC/C=C\C/C=C\C/C=C\C/C=C\C/C=C\CCCCCC(=O)O`, for which the survival in assay [1] is 78 (inactive). The fold change was 0.983 (inactive) and 0.953 (inactive) in assay [2] (setting [8]); 0.972 and 0.777 in assay [2] (setting [9]). Moreover, the cell count in assay [2] (setting [10]) is 5080 and 5820; in assay [2] (setting [11]) it was 5170 and 6110. Further, the fold fluorescence in assay [3] is 5.56 (inactive).
In the case of `CCCCCC#CCC#CCC#CCC#CCCCC(=O)O`, the survival in assay [1] is 87.3 (inactive). For the same molecule, the fold change is 0.956 (inactive) and 0.974 (inactive) in assay [2] (setting [8]); 1.11 and 0.98 in assay [2] (setting [9]). The cell count was 5420 and 5670 in assay [2] (setting [10]); 5670 and 5820 in assay [2] (setting [11]). Further, the fold fluorescence in assay [3] was 5.73 (inactive).
As to `CC(=O)N[C@@H](CSC/C=C(\C)CC/C=C(\C)CCC=C(C)C)C(=O)O`, the survival in assay [1] is 97.2 (inactive). For the same molecule, the fold change in assay [2] (setting [8]) was 0.899 (inactive) and 1.06 (inactive); in assay [2] (setting [9]), 1.4 and 1.04. Further, the cell count was 5730 and 5900 in assay [2] (setting [10]); 6380 and 5570 in assay [2] (setting [11]). In assay [3], the fold fluorescence is 5 [at 136 µM] (inactive).
As to `O=C(O)CCC/C=C\CC1C2CCC(O2)C1CNNC(=O)Nc1ccccc1` (centres undefined), in assay [1], the survival is 88.6 (inactive). Moreover, the fold change is 0.964 (inactive) and 0.895 (inactive) in assay [2] (setting [8]); 1.45 and 1.09 in assay [2] (setting [9]). Also, the cell count in assay [2] (setting [10]) was 5700 and 5510; in assay [2] (setting [11]) it was 5910 and 6160. Also, in assay [3], the fold fluorescence is 4.39 (inactive).
For the molecule `CCCCC/C=C\C/C=C\C/C=C\C/C=C\CCCC(=O)OC(CO)CO`, the survival in assay [1] is 72.6 (inactive). The fold change in assay [2] (setting [8]) was 0.947 (inactive) and 1.01 (inactive); in assay [2] (setting [9]), 1.17 and 0.841. In addition, the cell count was 6380 and 5230 in assay [2] (setting [10]); 6740 and 5180 in assay [2] (setting [11]). Further, in assay [3], the fold fluorescence was 5.06 (inactive).
With `CCCCC[C@H](O)/C=C/[C@H]1C=CC(=O)[C@@H]1C/C=C\CCCC(=O)O`, the survival in assay [1] is 122 (inactive). Besides, the fold change in assay [2] (setting [8]) was 0.976 (inactive) and 0.946 (inactive); in assay [2] (setting [9]) it was 1.27 and 1.82. Further, the cell count in assay [2] (setting [10]) was 5740 and 5500; in assay [2] (setting [11]), 5880 and 5820. In addition, in assay [3], the fold fluorescence is 4.51 (inactive).
Regarding `CCCCCCCC(=O)OC[C@H](CO)OC(=O)CCCCCCC`, the survival in assay [1] is 75.3 (inactive). The fold change in assay [2] (setting [8]) is 1 (inactive) and 1.04 (inactive); in assay [2] (setting [9]), 1.36 and 0.811. In addition, the cell count was 5210 and 5590 in assay [2] (setting [10]); 5190 and 5400 in assay [2] (setting [11]). In assay [3], the fold fluorescence is 6.5 (inactive).
Regarding `CCCCC/C=C/C=C1/C(=O)C=C[C@@H]1C/C=C\CCCC(=O)O`, the survival in assay [1] was 82.2 (inactive). The fold change is 1.04 (inactive) and 0.838 (inactive) and 1.58 (inactive) in assay [2] (setting [8]); 1.45 and 1.36 and 1.03 in assay [2] (setting [9]). Further, the cell count in assay [2] (setting [10]) is 5600 and 6330 and 6250; in assay [2] (setting [11]), 5380 and 7550 and 3960. Further, the fold fluorescence in assay [3] is 6.54 (inactive).
For the molecule `CO[C@H]1C[C@@H]2CC[C@@H](C)[C@@](O)(O2)C(=O)C(=O)N2CCCC[C@H]2C(=O)O[C@H]([C@H](C)C[C@@H]2CC[C@@H](O)[C@H](OC)C2)CC(=O)[C@H](C)/C=C(\C)[C@@H](O)[C@@H](OC)C(=O)[C@H](C)C[C@H](C)/C=C/C=C/C=C/1C`, in assay [4], the parasite load remaining was 55.9% (inactive). For the same molecule, the viability in assay [4] is 106%. The fold change was 0.856 (inactive) and 0.953 (inactive) in assay [2] (setting [8]); 1.35 and 1.11 in assay [2] (setting [9]). In addition, the cell count in assay [2] (setting [10]) was 3240 and 7080; in assay [2] (setting [11]), 3790 and 7430; in assay [5], 7610. In assay [5], the SSMD turned out to be 1.27. For the same molecule, in assay [5], the plate-normalised HSF1 focus index is 1.08 (inactive). The z-score in assay [6] (setting [12]) was -0.0487 (inactive); in assay [6] (setting [13]), 0.674; in assay [7], 2.58 (active).
With `CCCCCCCC/C=C\C/C=C\C/C=C\CCCC(=O)O`, the survival in assay [1] is 69.8 (inactive). The fold change in assay [2] (setting [8]) was 0.997 (inactive) and 0.986 (inactive); in assay [2] (setting [9]), 1.14 and 0.749. Moreover, the cell count in assay [2] (setting [10]) is 6200 and 5590; in assay [2] (setting [11]) it was 6220 and 5670. For the same molecule, the fold fluorescence in assay [3] is 4.51 (inactive).
With `CCCCC[C@H](O)/C=C/[C@H]1C(=O)C=C[C@@H]1C/C=C\CCCC(=O)O`, the survival in assay [1] was 86.8 (inactive). Also, the fold change in assay [2] (setting [8]) is 0.937 (inactive) and 0.931 (inactive); in assay [2] (setting [9]), 1.17 and 1.23. For the same molecule, the cell count in assay [2] (setting [10]) is 6120 and 6100; in assay [2] (setting [11]), 6540 and 6550. For the same molecule, in assay [3], the fold fluorescence was 4.57 (inactive).
